CYP2C9 act: increases human cytochrome P450 2C9 activity. recombinant CYP2C9, luciferin-H conversion, luminescence; active compounds read high; factor 1 = untreated enzyme, 0 = blocked. 96,000 tested, 1.4% active. P11712. activation factor at 5 µM. AID 1024;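 active = activation factor of 2 or more for CYP2C9 at a 5 µM dose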;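 note: 0 = sulfaphenazole-blocked wells and 1 = vehicle-only wells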
sEH inhibitor: soluble epoxide hydrolase (human) inhibition. recombinant human sEH enzymatic activity assay. inhibition, % at 2 µM. 91,000 tested, 0.34% active. AID 707; in the data active = inhibition above about 80%
CYP2C19 inh: human CYP2C19 inhibition | P33261 | CYP2C19 Supersomes, luciferin-H EGE luminescence, 30 min | inhibition, % at 5 µM | 96,000 tested, 21% active;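 active = CYP2C19 inhibition above a set limit at 5 µM in the primary screen, cut at about 50% in these data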;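 note: plate controls were negative control wells for no effect and 2.5 mM tranylcypromine positive control for full effect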
Target sequence (P33261 whole entry, looked up): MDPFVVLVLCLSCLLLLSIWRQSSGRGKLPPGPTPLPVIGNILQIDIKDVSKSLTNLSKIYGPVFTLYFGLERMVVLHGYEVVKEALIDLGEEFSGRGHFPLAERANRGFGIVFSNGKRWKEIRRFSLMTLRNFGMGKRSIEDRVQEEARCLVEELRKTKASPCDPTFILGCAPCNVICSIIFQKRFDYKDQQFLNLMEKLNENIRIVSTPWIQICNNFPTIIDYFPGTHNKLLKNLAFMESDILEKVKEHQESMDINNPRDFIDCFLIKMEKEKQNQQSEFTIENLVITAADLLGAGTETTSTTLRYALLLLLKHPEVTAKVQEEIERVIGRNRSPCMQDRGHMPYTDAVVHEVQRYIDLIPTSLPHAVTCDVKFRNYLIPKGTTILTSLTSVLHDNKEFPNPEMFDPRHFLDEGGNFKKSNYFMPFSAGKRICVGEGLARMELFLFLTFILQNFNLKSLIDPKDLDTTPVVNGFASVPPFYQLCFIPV
CYP2C19 activ: cytochrome P450 2C19 (human) activation. 96,000 tested, under 10 active. AID 1025. recombinant CYP2C19, luciferin-H EGE luminescence; active compounds read high; 0 = fully inhibited enzyme, 1 = untreated enzyme. activation factor at 5 µM;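 active = activation factor of at least 2 at 5 µM in the primary screen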;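 note: 0 = wells with 2.5 mM tranylcypromine and 1 = vehicle-only wells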
CYP2C9 inh: blocks human cytochrome P450 2C9 | CYP2C9 Supersomes, luciferin-H conversion, luminescence | AID 777 | 96,000 tested, 20% active | inhibition, % at 5 µM | P11712;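 active = blocking of liver enzyme CYP2C9 beyond about 50% at 5 µM, limit read from the data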
sEH activator: activators of human soluble epoxide hydrolase; P34913; purified human sEH enzymatic activity, activator screen; activation, % at 2 µM; 91,000 tested, 0.04% active; AID 717; in the data active = activation above about 37%
* marks the source's active call; other numbers are inactive results; / = not tested or not shown. Most compounds without a hit are left out; they make up all but 27% or so of the library.

SMILES	CYP2C9 act	sEH inhibitor	CYP2C19 inh	CYP2C19 activ	CYP2C9 inh	sEH activator
O=C(C1Cc2ccccc2CN1S(=O)(=O)c1cccs1)N1CCCCC1 (stereo not given)	0.9	-9	26	0.7	8	7
CC(C)CC(NC(N)=O)C(=O)OCC(=O)NC(=O)NC1CCCC1 (stereo not given)	0.9	6	57*	0.4	15	-3
CCOc1ccc2c(c1)c(C(C)=O)c(C)n2-c1ccccc1	0	-1	99*	0	99*	-2
C/C(=N\N1CCN(C2c3ccccc3-c3ccccc32)CC1)c1cccnc1	0.3	0	66*	0.3	73*	-1
O=c1cc(-c2ccccc2)[nH]n1-c1nc2ccccc2[nH]1	0.4	1	5	0.9	56*	-2
NC1=NC(c2ccccc2Cl)n2c(nc3ccccc32)N1 (stereo not given)	1	/	-3	1	-3	/
O=C(c1cc2c(ccc3ccccc32)oc1=O)N1CCCC1	0.3	-5	0	1	73*	4
Cc1ccc(S(=O)(=O)c2c(COC(=O)c3ccccc3Cl)c(-c3ccccc3)nn2C)cc1	0.3	4	50*	0.5	70*	-5
CCOC(=O)Nc1ccc2c(c1)N(C(=O)CCN1CCOCC1)c1ccccc1S2	0.7	14	65*	0.3	26	-13
CCCOC(=S)Nc1ccccc1	0.8	17	62*	0.4	20	-15
CCCNC(=O)c1ccccc1NS(=O)(=O)c1ccc2c(c1)OCCO2	2*	-17	44	0.6	-104	14
COCCNC(=O)Cn1c(=O)n(C)c2ccccc21	1	-14	-3	1	3	11
Nc1cc2c(cc1C(=O)c1ccccc1)OCCO2	0.7	-4	51*	0.5	29	5
CC(C)Oc1ccc(N2CC(C(=O)Nc3ccc(N4CCOCC4)cc3)CC2=O)cc1 (stereo not given)	/	4	/	/	/	-2
Cn1c(-c2ccc(F)cc2)cnc1NCc1ccc(F)cc1	0.7	6	69*	0.3	28	-3
CC(=O)c1cccc(NS(=O)(=O)c2ccc3c(c2)oc(=O)n3C)c1	0.8	2	43	0.6	25	1
CCOc1ccc(OCCCCNCCN)cc1	1	1	6	0.9	4	-1
O=C(NC1CCCCC1)c1cccc(COCC(F)(F)F)c1	/	4	/	/	/	-1
CCn1c(C(=O)N2CCC(Cc3ccccc3)CC2)cc2sccc21	0.4	-6	59*	0.4	58*	4
CCCOc1ccc(C(C)(O)CN2CCOCC2)cc1 (stereo not given)	0.6	-5	54*	0.5	44	4
CCOC(=O)C1CCN(C(=O)Cc2c(F)cccc2Cl)CC1	0.8	-8	30	0.7	21	12
CC12CCC(C(=O)N(NC(=O)c3cc(Cl)ccc3O)C1=O)C2(C)C (stereo not given)	1.1	16	-28	1.3	-10	-15
COc1ccc(C(=O)C2CCN(S(=O)(=O)c3ccc4c(c3)OCCO4)CC2)cc1	0.9	5	98*	0	14	-5
CCOC(=O)N1CCC(Nc2ccc3nnc(-c4ccccc4)n3n2)CC1	0.1	-1	96*	0	93*	0
COC(=O)c1ccc2c(=O)sc(N3CCC(C(N)=O)CC3)nc2c1	0.8	-2	6	0.9	25	4
SMILES	CYP2C9 act	sEH inhibitor	CYP2C19 inh	CYP2C19 activ	CYP2C9 inh	sEH activator
COc1c(C(C)C)cc(NC(C)=O)cc1C(C)C	0.7	-3	89*	0.1	25	2
COC(=O)c1ccc(C(=O)OC)c(NC(=O)CSCc2ccccc2Br)c1	1.1	10	1	1	-6	-8
CC(C)OC(=O)c1c(NC(=O)c2cccs2)sc2c1CCCC2	0.3	/	-4	1	74*	/
CCN(CC)c1ccc(-c2c(C#N)c(N)nc(OC)c2C#N)cc1	0.5	-26	3	1	54*	27
O=C(O)Cn1c(O)c(C=Nc2ccccc2)sc1=S	1.1	-7	2	1	-13	10
O=C(CN(c1ccc(F)cc1)S(=O)(=O)c1ccc2c(c1)OCCO2)Nc1cccnc1	0	-11	92*	0.1	99*	6
CCc1c(O)nc(SC2CC(=O)N(c3ccccc3)C2=O)[nH]c1=O (stereo not given)	0.3	-20	29	0.7	67*	24
CCC(C(=O)Nc1ccccc1C(=O)N1CCOCC1)N1C(=O)c2ccccc2C1=O (stereo not given)	0.8	-1	14	0.9	18	0
Cc1ccccc1OCCNC(=O)CNC(=O)c1ccccc1O	0.6	3	43	0.6	42	0
COc1ccc(S(=O)(=O)N(C)CC(=O)NCCC2=CCCCC2)cc1OC	1.1	26	82*	0.2	-11	-28
ONC(=Nc1ccc(Cl)cc1)c1ccccc1	0.8	/	91*	0.1	24	/
Clc1ccc(CSc2nnc(-c3ccncc3)o2)cc1	0.2	-1	92*	0.1	82*	0
O=C(CSc1nc2ccccc2[nH]1)c1ccc2c(c1)OCO2	0.3	-12	92*	0.1	71*	10
C=CCNC(=O)C1CC(=O)N(c2ccc(OCC(=O)Nc3ccccc3)cc2)C1 (stereo not given)	0.4	10	19	0.8	55*	-6
COc1ccccc1C(=O)NCC1CCN(c2ccc(S(=O)(=O)N3CCOCC3)cc2)CC1	0.6	-11	58*	0.4	36	5
COCCCNC(=O)COc1ccc(-c2nccc(-c3ccccn3)n2)cc1	0.6	8	37	0.6	40	-9
CCOC(=O)CSc1nnc(CNC(=O)c2ccc(S(=O)(=O)N3CCCC3)cc2)n1C	1	10	16	0.8	2	-9
CCOc1ccc(C)cc1S(=O)(=O)Nc1ccc(Cl)cn1	0.9	-21	4	1	15	18
Cc1cc(C)c(C)c(S(=O)(=O)Nc2ccccc2C(=O)NCCCn2ccnc2)c1C	0	/	99*	0	98*	/
CCOC(=O)N1N=C(c2ccc(C)cc2)CC1(O)C(F)(F)F (stereo not given)	0.5	/	59*	0.4	48	/
COc1ccccc1N1CCN(S(=O)(=O)CC23CCC(CC2=O)C3(C)C)CC1 (stereo not given)	1.2	8	60*	0.4	-24	-12
CCCSC1=C(C#N)C(c2ccc(OC)cc2)C2=C(CC(C)(C)CC2=O)N1 (stereo not given)	0.8	/	13	0.9	16	/
CCOC(=O)c1cnc(SCC(=O)Nc2ccc(NC(=O)CC)c(OC)c2)nc1N	0.5	2	20	0.8	50	-2
Cc1ccc(NC(NC(=O)c2ccccn2)C(Cl)(Cl)Cl)cc1 (stereo not given)	0.6	8	42	0.6	35	-6
Cc1nn(-c2ccccc2)c(Cl)c1C(=O)OC(C)C(=O)NC(=O)NC1CCCCC1 (stereo not given)	0.5	-10	39	0.6	55*	9
Cc1cc(C)c(S(=O)(=O)NCc2cn3c(C)csc3n2)cc1C	1.2	-19	18	0.8	-18	20
CC(=O)c1ccc(NC(=O)c2ccc(S(=O)(=O)N3CCCC3)cc2)cc1	1	12	0	1	1	-13
COC(=O)c1ccccc1NC(=O)c1ccc(COc2cc(C)cc(C)c2)o1	1.3	-16	-15	1.1	-25	19
O=C(NCc1cccnc1)C1CC(c2ccc(F)cc2)=NO1 (stereo not given)	0.8	0	10	0.9	17	-1
COC(=O)c1c(C(=O)OC)c2cc(C(=O)c3ccccc3)ccn2c1Cl	/	-9	/	/	/	9

Screening data (PubChem BioAssay)
